This passage reports growth results from PubChem BioAssay (NCI).

Values joined by “and” are separate entries in the source; they are usually repeats but may differ in a detail not shown here. Equal entries are not always repeated. The panel holds about 83,000 compounds, 20% with a hit somewhere; the sample as a whole holds those more often.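 Testing used 96-well plates and a 48-hour single-concentration exposure. Example: -40 means 40% of the starting cells died.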 Values without a mark were called inactive. Active and inactive are the calls of the source.

In the assay the test system is OVCAR-5 ovarian. In words: NCI-60 one-dose screen, 48 h (100 = growth as untreated, 0 = no growth, -100 = all killed). As to conditions: 10 µM unless noted. How it is done: Growth inhibition of the OVCAR-5 human tumor cell line is measured as a screen for anti-cancer activity. Cells are grown in 96 well plates and exposed to the test compound for 48 hours. Compounds are tested at a single concentration, which is 10^-5 M for most compounds. The reported endpoint is percent growth (GI% or GIPRCNT), where numbers from 0 - 100% represent growth inhibition, and numbers from -100% - 0 represent cell death. For example, a value of 40 represents 60% growth inhibition. A value of 0 means no net growth occurred over the course of the experiment. A value of -40 indicates 40% of cells at the beginning of the experiment died by the end of the experiment. A value of -100 means all cells are dead at the end of the experiment.
NCI-60 Human Tumor Cell Lines Screen was performed using the standard one-dose NCI protocol, which is described in more detail at https://dtp.cancer.gov/discovery_development/nci-60/default.htm.
Compounds with GIPRCNT values below 10 were considered active. Activity score was based on GIPRCNT using the following formula: […]
Score is 0 for GIPRCNT values of 100 or above, 50 for GIPRCNT values of 0, and 100 for GIPRCNT values of -100.
As to `COc1ccc(-c2cc(-c3cc(OC)c(OC)c(OC)c3)c(C#N)c(=O)n2CCCCC(=O)O)cc1`, the growth is 105%. To `CCN(C(=O)N1CCN(c2cc3c(cc2F)c(=O)c(C(=O)O)cn3C2CC2)CC1)c1nc(-c2ccccc2)cs1` belongs 35.7%; to `COc1cc(Cl)cc(-c2nn(C(=O)NS(=O)(=O)c3ccc(Cl)cc3)cc2-c2ccncc2)c1`, 87.4%. Consider `[2H]C([2H])([2H])Oc1cc(F)ccc1/C=C/C(=O)/C=C(/C=C/c1ccc(F)cc1OC([2H])([2H])[2H])OB(F)F`, for which the growth is 104%. To `O=C(/C=C/c1cccs1)Nc1ncc(Cc2ccc(Cl)c(Cl)c2)s1` belongs 74.1%. `O=C(O)C1C2CCC1C(O)C2` (stereo not given): the growth is 96.5% and 96.2%. Turning to `COc1ccc(C2=C(CN)C(O)NC(=NCC(=O)c3ccc4ccccc4c3)N2)cc1` (stereo not given), the growth is 99.8%. As for `COc1cc2cc(NCc3ccncc3)nc(C)c2cc1OC`, the growth is 80.7%. To `O=C(CCl)n1nnnc1Cc1ccccc1` belongs 95.9%; to `Cc1ccc(NC(=O)c2ccc(CN3CCN(C)CC3)cc2)cc1Nc1nccc(-c2cccnc2)n1`, 123% and 97.5%.

Turning to `CC1(C)C(N)=Nc2cc(OCCCN3Cc4ccc(OCCc5cn(CC(=O)N6CCC(CCN7CCCC7)CC6)nn5)cc4C3)c(OCC3CC3)cc21`, the growth was 95%.

Regarding `N#Cc1c(N)nnn1Cc1cc(=O)oc2ccc(O)cc12`, the growth was 106%.

In the case of `Cc1ccc(/C=C2\COc3ccc(O)c(O)c3C2=O)cc1`, the growth was -22.1% (active). For `CC(C)(C)CC(N)=O` the value was 102%. As for `Nc1ccc(S(=O)(=O)c2ccc(N)cc2)cc1`, the growth was 104% and 96.4%. To `COc1ccc(Cn2cc(C(=O)Nc3cccnc3Nc3ccccc3)nn2)cc1` belongs 107%. Regarding `Cc1c(C(=O)OCCCCOC(=O)c2c(C)n(C)c3scc[n+]23)[n+]2ccsc2n1C`, the growth was 83.5%. To `CN1CCN(c2ccc(Nc3ncc(C(N)=O)c(NCCCNC(=O)C4CCC4)n3)cc2)CC1` belongs 116%; to `COc1ccc(CN2CCc3c(Cl)nc(N)nc3C2=O)c(OC)c1`, 45.1% [100 µM]; to `Cc1nc2cccc(NCCCCC(=O)NO)c2c(=O)n1-c1ccccc1`, 31.1%. For `CC(C)(C)c1cc(NC(=O)Nc2ccc(-c3cn4c(n3)sc3cc(OCCN5CCOCC5)ccc34)cc2)no1` the value was 56% and 60.8%; for `N#C/C(=C\c1ccccc1Cl)c1cc2ccccc2[nH]1`, 95.8%. For the compound `Clc1ccc(Nc2nc(Nc3ccc(Cl)cc3)nc(Nc3ccc(-c4cc(-c5cccc(Cl)c5)on4)cc3)n2)cc1`, the growth was 71.4%. With `CCOc1ccc(N2C(N)=NC(N)=NC2(C)C)cc1`, the growth was 55.6% and 100%.

Regarding `CCCNNC(=O)/C=C/c1ccc(CNCCc2c(C)[nH]c3ccccc23)cc1`, the growth is 1.96% [2.5 µM] (active). As to `C=C1C(=O)O[C@H]2[C@H]1CC/C(CNS(=O)(=O)c1ccc3ccccc3c1)=C\CC[C@@]1(C)O[C@@H]21`, the growth was 14.9%. To `O=C(Nc1ccc2ncsc2c1)c1csc(Nc2ccc3[nH]ncc3c2)n1` belongs 78.6%; to `CCN1CCN(CC(=O)Nc2nc3ccc(NCc4ccc(C)cc4)cc3s2)CC1`, 80.5%; to `CCN(CC)CCOc1ccc(/C(=C(\Cl)c2ccccc2)c2ccccc2)cc1`, 47.5% and 72.4%.

As to `O=C1N=c2ccccc2=C1c1sc(=S)n(C2CC(=O)N(c3ccc(Cl)cc3)C2=O)c1O` (stereo not given), the growth was 105%. For `COc1c(F)cc(-n2c(C(=O)N3CC(F)C3)cc3cccnc32)cc1F` the value was 100%.

For the compound `O=C(Oc1ccc(CO[N+](=O)[O-])cc1)c1ccccc1`, the growth was -81.2% (active).

For the compound `O=C(/C=C/c1ccc([N+](=O)[O-])cc1)c1ccccc1`, the growth is 106%. To `CC12CCC(C(=O)CC1=O)C2(C)C` (stereo not given) belongs 101% and 106%.

For the compound `CC1=CC(C)(C)NC(=S)N1c1ccc(Cl)cc1`, the growth is 95% and 104%. Regarding `CC(=O)N1N=C(c2ccc(Nc3nc(Nc4ccc(F)cc4)nc(Nc4ccc(F)cc4)n3)cc2)CC1c1ccccc1` (stereo not given), the growth was 72.3%. For `Cc1ccc(S(=O)(=O)Nc2cc(Sc3ccccc3)c(O)c3ccccc23)cc1` the value was 106%; for `C=C(CNCCO)[C@@H]1CC[C@]2(CO)CC[C@]3(C)[C@H](CC[C@@H]4[C@@]5(C)CCC(NCCc6ccc(O)cc6)C(C)(C)[C@@H]5CC[C@]43C)[C@@H]12` (stereo not given in full), 0.392% (active). To `CC1=C2[C@@H](CC1)[C@]1(C)O[C@@](C(C)C)(C[C@H]1OC(=O)CO)[C@H]2OC(=O)C1CC1c1ccccc1` (stereo not given in full) belongs 78.2%.

In the case of `CN1CCN(Cc2ccc(NC(=O)c3nc4ccc5[nH]ncc5c4c4c3CCCC4)cc2C(F)(F)F)CC1`, the growth was 37.1%.
